Laboratory results taken from the supplement of paper PMC9177965.

Tested on: HT29 sg-Ctrl (RNF43 wildtype)
Experiment: cell viability activity relative to DMSO (negative = inhibition); higher = more viable cells (less growth inhibition)
Conditions: 5 µM; 96 h
Experimental: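 Broad Repurposing Library primary screen at a single dose of 5 uM. HT29 sg-Ctrl and HT29 RNF43 G659fs CRISPR-edited isogenic cells were seeded at 2500 cells/well in 384-well plates in duplicate and treated for 96 h. Viability was read by CellTiter-Glo and reported as % activity relative to DMSO, with MG132 as the positive control (negative = growth inhibition).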

Compared with COc1cc(OC)c(/C=C/S(=O)(=O)Cc2ccc(OC)c(NCC(=O)O)c2)c(OC)c1, CNCCn1c(=O)c2cc(OC)c(OC)cc2c2cnc3cc4c(cc3c21)OCO4 is lower in cell viability activity: -54.8% for the first, -86.6% for the second.

First: CC(=O)N1CCN(CCOc2ccc(C3CCN(C4=Nn5c(nnc5C(F)(F)F)CC4)CC3)cc2)CC1
Second: Cc1c(C(=O)Nc2ccc(N3CCC(N4CCOCC4)CC3)c(C#N)c2)cnn1-c1ccc(Cl)cc1
The cell viability activity of the first is lower: -33.7% for the first, -33.4% for the second.

Compared with Cc1ccccc1CN1C(=O)C2=C(CCN(Cc3ccccc3)C2)N2CCN=C12, CCOC(=O)CCNc1cc(N2CCc3ccccc3CC2)nc(-c2ccccn2)n1 is higher in cell viability activity: -76.7% for the first, -27.5% for the second.

Going from Fc1cc(-c2cccc3ncc(-c4cnn(C5CCNCC5)c4)nc23)cc(F)c1CN1CCOCC1 to CN1CCN(Cc2ccc(-c3cnc4[nH]cc(-c5ccc6[nH]ccc6c5)c4c3)cc2)CC1, the cell viability activity rises from -92.4% to -82.4%.

First: CC1NC(=O)C(N)CNC(=O)C(C2CCN=C(N)N2)NC(=O)/C(=C\NC(N)=O)NC(=O)C(CNC(=O)CC(N)CCCN)NC1=O (centres undefined)
Second: COc1cc([C@@H]2c3cc4c(cc3[C@@H](O[C@@H]3O[C@@H]5CO[C@@H](C)O[C@H]5[C@H](O)[C@H]3O)[C@H]3COC(=O)[C@H]23)OCO4)cc(OC)c1OP(=O)(O)O
The cell viability activity of the first is higher: 0.515% for the first, -24.7% for the second.

Compared with COc1c/c(=C2\C=c3ccccc3=N2)[nH]/c1=C\c1[nH]c(C)cc1C, CCC[C@H](Nc1nc(-c2ccc(NC(=O)NCC)c(OC)c2)ncc1C)c1cccnc1 is higher in cell viability activity: -88.7% for the first, -49.4% for the second.

Going from C/C(=N\NC(=S)N1CCC1)c1ccccn1 to Cc1cc(C2CCCCC2)n(O)c(=O)c1, the cell viability activity rises from -88.9% to -83.4%.

First: O=C(c1ccc(F)c(F)c1Nc1ccc(I)cc1F)N1CC(O)([C@@H]2CCCCN2)C1
Second: Cn1cnc2c(F)c(Nc3ccc(Br)cc3F)c(C(=O)NOCCO)cc21
The cell viability activity of the first is lower: -88.9% for the first, -82.9% for the second.

First: CCOc1cc2ncc(C#N)c(Nc3ccc(OCc4ccccn4)c(Cl)c3)c2cc1NC(=O)/C=C/CN(C)C
Second: O=C(/C=C/c1ccc2ccccc2n1)c1ccncc1
The cell viability activity of the first is higher: -30.9% for the first, -54% for the second.

Compared with C[C@@H]1COCCN1c1cc(=O)n2c(n1)N(Cc1cncc(Cl)c1)[C@H](C(F)(F)F)CC2, O=C(/C=C\n1cnc(-c2cc(C(F)(F)F)cc(C(F)(F)F)c2)n1)NNc1cnccn1 is lower in cell viability activity: 1.22% for the first, -69.8% for the second.

Going from COc1cc2ncnc(Sc3nnc(C)s3)c2cc1OC to CN(C)/N=N/c1[nH]cnc1C(N)=O, the cell viability activity falls from 14.6% to -26.5%.

Going from C=C[C@@](C)(/C=C/c1ccc(O)cc1)CCC=C(C)C to CC(C)(C)CC(C)(C)c1ccc(OCCOCC[N+](C)(C)Cc2ccccc2)cc1, the cell viability activity falls from -49.8% to -97.2%.
